# PubChem BioAssay (NCATS)
# Results filed as inconclusive are left out. Entries that show only a call come without a potency. The source made the active and inactive calls. The call rests on the fitted dose curve.
# Assay: Primary qHTS for Huh7 cytotoxicity: counterscreen for inhibitors of MERS-S pseudotyped particle cell entry (AID 1479147)
# Conditions: cell viability read-out; series mostly up to 57.1 µM
# Potency means the concentration at half of the fitted maximal effect.
row,SMILES,Potency
1,CC(C)(C)c1cc(C(C)(C)C)c(NC(=O)c2c[nH]c3ccccc3c2=O)cc1O,inactive
2,Cn1cncc1[C@@](N)(c1ccc(Cl)cc1)c1ccc2c(c1)c(-c1cccc(Cl)c1)cc(=O)n2C,inactive
3,CCCS(=O)(=O)Nc1ccc(F)c(C(=O)c2c[nH]c3ncc(-c4ccc(Cl)cc4)cc23)c1F,inactive
4,COc1cc2nccc(Oc3ccc(NC(=O)C4(C(=O)Nc5ccc(F)cc5)CC4)cc3)c2cc1OC,inactive
5,O=C(c1cc(Cc2n[nH]c(=O)c3ccccc23)ccc1F)N1CCN(C(=O)C2CC2)CC1,inactive
6,Oc1c(I)cc(I)c2cccnc12,inactive
7,C[C@@H]1CCN(C(=O)CC#N)C[C@@H]1N(C)c1ncnc2[nH]ccc12,inactive
8,C[C@@H](N)C(=O)O,inactive
9,CCCCCCCCCCCCCCCC[N+](C)(C)C,inactive
10,Cc1cn(-c2cc(NC(=O)c3ccc(C)c(Nc4nccc(-c5cccnc5)n4)c3)cc(C(F)(F)F)c2)cn1,inactive
11,CC(=O)[O][Hg][c]1ccccc1,3.98 µM (active)
